Measured values as given in article PMC4336329 (PLoS ONE, 2015).
Screen size: about 310,000 compounds; about 14,000 (4.5%) showed an effect of 50% or more. Effects have a minus sign here. Shown is part of a subset that was picked to be rich in strong results.

Biological target: human ether-à-go-go-related gene (hERG) potassium channel (human, UniProt Q12809)
Assay: primary screen, population patch clamp on CHO cells stably expressing hERG; higher = less effect of the substance
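Also: peak tail current of the secondary pulse compared with the same well before compound.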

human ether-à-go-go-related gene (hERG) potassium channel, sequence (Q12809 whole entry, looked up): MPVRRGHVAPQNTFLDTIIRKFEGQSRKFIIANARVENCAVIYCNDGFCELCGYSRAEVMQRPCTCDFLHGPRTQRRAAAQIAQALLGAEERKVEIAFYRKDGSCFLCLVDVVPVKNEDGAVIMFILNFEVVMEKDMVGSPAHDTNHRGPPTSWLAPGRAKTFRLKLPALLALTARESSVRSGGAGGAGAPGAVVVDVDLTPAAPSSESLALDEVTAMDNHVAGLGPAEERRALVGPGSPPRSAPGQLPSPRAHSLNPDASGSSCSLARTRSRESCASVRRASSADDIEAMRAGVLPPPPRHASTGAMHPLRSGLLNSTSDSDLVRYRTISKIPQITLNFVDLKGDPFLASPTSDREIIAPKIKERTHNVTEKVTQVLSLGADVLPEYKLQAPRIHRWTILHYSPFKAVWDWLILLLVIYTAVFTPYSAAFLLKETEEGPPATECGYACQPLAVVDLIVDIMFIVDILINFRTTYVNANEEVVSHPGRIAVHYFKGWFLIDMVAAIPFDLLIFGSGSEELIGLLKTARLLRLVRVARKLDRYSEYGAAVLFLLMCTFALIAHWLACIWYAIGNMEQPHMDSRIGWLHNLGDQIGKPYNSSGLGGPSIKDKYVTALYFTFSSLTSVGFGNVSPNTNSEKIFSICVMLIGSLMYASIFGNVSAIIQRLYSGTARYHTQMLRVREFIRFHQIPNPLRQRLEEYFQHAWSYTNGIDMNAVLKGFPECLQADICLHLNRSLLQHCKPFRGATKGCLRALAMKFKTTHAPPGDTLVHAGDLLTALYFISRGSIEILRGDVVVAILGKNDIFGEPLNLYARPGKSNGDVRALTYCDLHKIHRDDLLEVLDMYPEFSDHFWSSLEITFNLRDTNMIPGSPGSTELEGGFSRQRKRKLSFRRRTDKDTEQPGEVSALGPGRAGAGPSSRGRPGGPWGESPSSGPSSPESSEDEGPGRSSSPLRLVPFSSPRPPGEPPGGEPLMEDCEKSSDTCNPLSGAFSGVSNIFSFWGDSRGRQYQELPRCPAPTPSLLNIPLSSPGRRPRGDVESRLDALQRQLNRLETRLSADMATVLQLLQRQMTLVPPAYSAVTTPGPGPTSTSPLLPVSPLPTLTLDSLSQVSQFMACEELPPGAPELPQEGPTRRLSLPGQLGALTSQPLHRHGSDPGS

SMILES	hERG current change (%, negative = inhibition) at 10uM [%]
Cl.O=C(Nc1cccc(C(F)(F)F)c1)c1cccnc1N1CCN(c2ccccc2)CC1	7.25
CCC(=O)N1CCN(c2ccc(NC(=O)c3cccs3)cc2)CC1	-0.84
C[C@H]1CCC(=O)N([C@H](CSc2ccccc2)Cc2ccccc2)CC1	-37
CCOC(=O)c1cccc(NC(=O)CCc2nnc3ccc(N4CCCCC4)nn23)c1	7.86
CCN(CC)c1ccc(NC(=O)COC(=O)COc2ccccc2[N+](=O)[O-])cc1	3.42
Cc1ccc(C)c(N2CCN(C(=O)C3CCCN(S(=O)(=O)c4c(C)noc4C)C3)CC2)c1 (centres unmarked)	-11.1
COc1ccc(C(=O)N2CCCCC2)cc1S(=O)(=O)Nc1cccc(C(=O)O)c1	6.94
Cc1ccccc1OCC(O)Cn1nnc2ccccc21 (centres unmarked)	5.21
O=C(c1ccc2c(c1)OCO2)C1CCCN(Cc2ccc(OC(F)F)cc2)C1 (centres unmarked)	-85.7
O=c1cc(CN2CCN(S(=O)(=O)c3ccc4c(c3)OCCO4)CC2)c2ccc(O)cc2o1	-4.32
Cc1ccc(C2C(C#N)=C(N)OC3=C2C(=O)CC(C)(C)C3)s1 (centres unmarked)	-4.59
COC(=O)NC1(C(=O)O)CCCC1	-0.802
O=C(c1cc(C2CC2)nn1-c1ccccc1)N1CCN(Cc2ccc(Cl)cc2)CC1	-32.1
c1nc(N2CCOCC2)c2c3c(sc2n1)CCCC3	-7.14
CC1(C)NC(=O)N(CC(=O)O)C1=O	18
O=C(CCCn1c(=O)c2ccccc2n(Cc2ccccc2)c1=O)NCc1ccco1	-7.47
CC(C)/C=C1\CCc2c([nH]c3ccccc23)C1=O	9.91
CCn1cc(C(=O)N2CCc3ccccc32)c(=O)c2cc(S(=O)(=O)N3CCCCCC3)ccc21	-67.1
Cc1c(OC(C)C(=O)NCC(O)c2ccccc2)ccc2c3c(c(=O)oc12)CCC3 (centres unmarked)	-13.3
Cc1ccccc1CN1CCN(Cc2ccc3cccc(F)c3n2)CC1CCO (centres unmarked)	-32.7
O=C(NCCN1CCOCC1)c1cccc(S(=O)(=O)Nc2ccc(Br)cc2)c1	-20.4
COc1ccc(S(=O)(=O)N2CCOc3ccccc32)cc1	-1.55
O=C(c1cccc([N+](=O)[O-])c1)N1CCN(c2ncccn2)CC1	-8.55
Cc1cc(C)c[n+](CC(=O)c2ccc(C)c([N+](=O)[O-])c2)c1.[Br-]	-13.2
Fc1ccc(C2NCCn3cccc32)cc1.O=C(O)/C=C/C(=O)O (centres unmarked)	-3.11

SMILES	hERG current change (%, negative = inhibition) at 10uM [%]
Cc1ccc(N(CCC(=O)N2CCOCC2)S(=O)(=O)c2ccccc2)cc1	-8.57
CN(C)CCN(C(=O)c1ccc2c(c1)OCCO2)c1nc2c(Cl)cccc2s1.Cl	-59.3
N#Cc1ccccc1NC(=O)CSc1nnc(-c2ccccc2)n1-c1ccccc1	2.09
Cc1cccc(NS(=O)(=O)c2ccc(C(=O)NCCCN3CCCC3=O)cc2)c1C	4.04
Cc1ccc(C2(O)CN(c3ccccc3)C3=[N+]2CCS3)cc1.[Br-] (centres unmarked)	-32.6
CCn1nnnc1SCC(=O)Nc1cccc(NC(C)=O)c1	-1.06
CCOC(=O)C(Cc1ccc(Cl)cc1Cl)c1ccno1 (centres unmarked)	14.3
COc1ccc(-c2cn[nH]c2-c2ccc(OCC(=O)NN)cc2O)cc1OC	18.3
CCN(CC)CCn1c2c(c(SCC(=O)Nc3ccc(C)c(F)c3)nc1=O)CCCC2	-70.1
COC(=O)C1CCN(Cc2cc(=O)oc3cc(OC)ccc23)CC1	-17.8
O=C(CCCN1C(=O)/C(=C\c2ccccc2)SC1=S)Nc1ccc(O)cc1C(=O)O	18.1
O=C(CO/N=C/c1ccc(OC(F)F)cc1)NCc1cccs1	-62.6
N=C(N)Cc1ccccc1Sc1ccccc1.O=C(O)/C=C\C(=O)O	-1.09
O=C(NCc1ccco1)c1ccc(COc2ccc(Cl)cc2)cc1	0.911
Cn1c(SCC(=O)N2CCN(c3ccccc3)CC2)nnc1-c1c[nH]c2ccccc12	-50.5
COc1ccc(CN(C)C(=O)c2ccc3c(=O)n4c(nc3c2)CCC4)cc1	13.7
CCCc1cc(NCCCn2ccnc2)n2nc(C)c(-c3ccccc3)c2n1	-74.9
CCOC(=O)c1c(NC(=O)c2cccs2)sc(C)c1CC	2.45
Cc1ccc(NC(=O)c2ccn(C)n2)c(Br)c1	0.15
O=C(Nc1ccc2c(c1)OCO2)N1CCCc2ccccc21	11.7
CCN1CC(CN(C)Cc2nc(-c3ccc(C(F)(F)F)cc3)no2)CC1=O (centres unmarked)	-28.9
Cc1ccc(S(=O)(=O)N2CCCC(C(=O)N(Cc3cccs3)C3CC3)C2)cc1 (centres unmarked)	-67.7
COCCC(=O)N1CCCC(C(=O)c2ccc3c4c(cccc24)CC3)C1 (centres unmarked)	-17.8
O=C(COC(=O)c1ccc(Br)o1)NCc1cccs1	-4.11
COc1cc2c(cc1NC(=O)CSc1nnc(COc3ccc(Cl)cc3)n1C)oc1ccccc12	6.05

SMILES	hERG current change (%, negative = inhibition) at 10uM [%]
O=C(c1ccc(F)cc1)N1CCC(C(=O)N2CCN(Cc3ccc4c(c3)OCO4)CC2)CC1	-10.5
COc1ccc(NC(=O)CSc2nnc(CNC(=O)COc3ccc(Cl)cc3)o2)c(OC)c1	-12.9
COc1ccccc1CN1CC(C(=O)NCCCc2ccc(F)cc2)CCC1=O (centres unmarked)	-41
CCCNC(=O)c1cccc(S(=O)(=O)N2CC3(C)CC2CC(C)(C)C3)c1 (centres unmarked)	-57.6
COc1ccc(NC(=O)COC(=O)CCNS(=O)(=O)c2ccc(Cl)cc2)cc1	-23.2
CC(C)(C)c1ccc(-c2nnc(SCC(=O)c3ccc4c(c3)OCCO4)o2)cc1	12.3
Cc1c(C)n(Cc2ccccc2)c2ccc(C(=O)NCCN3CCOCC3)cc12	-3.43
COc1ccc(Cc2noc(CN(C)CCc3ccccc3)n2)cc1OC	7.3
CCCN1CCN(C(=O)c2oc3ccccc3c2NC(=O)COc2ccc(OC)cc2)CC1	-79.5
Cc1ccc(C2C(=O)N(C3CCCC3)CC(=O)N2C2CCCCC2)cc1 (centres unmarked)	-25.4
Br.CCCCC1CC(CSC(=N)N)OC1=O (centres unmarked)	-1.27
Cc1cccc(C(=O)NNC(=O)c2ccc(O)cc2)c1	-2.31
CCOc1ccccc1C(=O)NCC(=O)Nc1ncccc1C	14
O=C(CN1C(=O)COc2ccc(S(=O)(=O)N3CCCC3)cc21)N1CCCC1	9.85
O=c1[nH]c2ccccc2n1CCCN1CCC(n2c(=O)[nH]c3cc(Cl)ccc32)CC1	-65.5
C/C(=N\NC(=O)c1ccc(O)cc1)c1cc2ccccc2o1	-50.3
CC(C)c1nc(CNC(=O)C2CCC(=O)N(CCc3ccc(Cl)cc3)C2)no1 (centres unmarked)	-27.6
CC(=O)NCCC(=O)N1CCc2c([nH]c3ccccc23)C1c1cccc(C)c1 (centres unmarked)	-14.3
CC(C)(C)c1cc(C(F)(F)F)c(C#N)c(=O)[nH]1	25
COc1ccc(CN2CCN(CCC(C)C)C(CCO)C2)cc1Cn1cccn1 (centres unmarked)	-48.1
CCOC(=O)C1CCCN(C(=O)Cn2nc(C)n3c(cc4c(OC)cccc43)c2=O)C1 (centres unmarked)	-6.37
Cc1cc(=O)[nH]c(/N=C(\N)Nc2ccc(SC(F)F)cc2)n1	-15.8
CCOC(=O)N1CCC(N(CCN(C)C)C(=S)Nc2cccc(SC)c2)CC1	-11.6
CN1CCN(CC(=O)Nc2cc(S(=O)(=O)N3CCOCC3)ccc2Cl)CC1	4.13
CCOC(=O)N1CCN(S(=O)(=O)c2ccc(C(=O)N(CCCN(C)C)c3nc4c(F)cc(F)cc4s3)cc2)CC1.Cl	-51.3

SMILES	hERG current change (%, negative = inhibition) at 10uM [%]
O=C(CCC1CCCC1)N[C@@H](Cc1ccc(O)cc1)C(=O)O	28.8
C=CCn1c(SC(C)C#N)nc2sc(CC)cc2c1=O (centres unmarked)	-41.2
Cc1ccc(CSCC(=O)N(C)CC(=O)Nc2ccccc2C(F)(F)F)cc1	-0.53
Cc1cccc(C)c1NC(=O)C(=O)NCCOc1ccc(Cl)cc1	-26
O=C(C1CCN(C2CCN(Cc3ccc4cc(F)ccc4n3)CC2)CC1)N1CCCC1	-77.3
Cc1ccc(C(=O)N2CCN(C(=O)c3ccco3)CC2)cc1NC(=O)c1ccco1	-44.1
COc1ccc(C)cc1NC(=O)CN1CCN(C/C=C/c2ccccc2)CC1	-78.3
CC(C)NCC(O)c1ccc(C2CCCC2)cc1.O=C(O)/C=C\C(=O)O (centres unmarked)	-15.5
CCOc1ccc2c(c1)C(N(CCN1CCOCC1)C(=S)Nc1ccccc1OC)CC(C)(C)O2 (centres unmarked)	-24.9
CCCc1cc(-n2ccnc2)n2c(nc3ccccc32)c1C#N	-29.7
Cc1ccc(-c2csc(NC(=O)CSc3nc(C)cc(=O)[nH]3)n2)cc1	1.07
CC(C)N1CCN(Cc2ccc3c(c2)Cc2ccccc2-3)CC1CCO (centres unmarked)	-52.4
CN1/C(=C/c2cccc[n+]2CCO)Sc2ccccc21.[I-]	12.4
CCN(CC)CCn1c(NCc2cccc(OC)c2)nc2ccccc21.Cl	-57.8
O=C1CCCN1CCCNc1ncnc2sccc12	3.29
CCC1(c2ccccc2)NC(=O)N(CC(=O)Nc2ccc(Cl)c(S(=O)(=O)N3CCCCC3)c2)C1=O (centres unmarked)	12.4
N#CCOC(=O)C1CSC2(c3ccc(Br)cc3)CCC(=O)N12 (centres unmarked)	8.43
CCn1c(SCC(=O)N2CCCc3ccccc32)nc2c(c1=O)SC(C)C2 (centres unmarked)	-24.7
CCOc1cc(/C=N/NC(=O)c2cccnc2)cc(Br)c1OCC(N)=O	-22.5
O=C(c1ccc(N2CCCS2(=O)=O)cc1)N1CCN(c2ccc(F)cc2)CC1	-28.9
CC(=O)N1CCN(c2ccc(NC(=O)c3cc4ccccc4o3)cc2)CC1	-24.5
COc1ccc(OC)c(S(=O)(=O)N2CCN(C(=O)c3cc(C4CC4)nn3-c3ccccc3)CC2)c1	-11.1
COC(=O)C1=C(c2ccc(C(C)=O)cc2)C[C@@H]2CC[C@H]1N2C(=O)N1CCCCC1	-16.9
